Shown are actives, neighbours in structure and some others; about 2.2% of the full set was active somewhere.
Hsp70 act: Hsp70 transcriptional activators, primary screen, cell-based, HeLa, Hsp70 promoter luciferase, luminescence, 10 µM. activation, % at 10 µM. HeLa Hsp70 promoter luciferase reporter; scaled: vehicle 0, proteasome-inhibitor control 100%. AID 1203, 2008. 200,000 tested, 0.04% active;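 active = activation above the mean across all tested compounds plus 3 SD, cutoff set per campaign, cut at about 5.5% in these data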;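 also: 100% = MG132 at 30 µM as the positive control and 0% = DMSO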
GAA850 FXN act: FXN promoter activators, primary screen, cell-based, luciferase luminescence, HEK293 lucGAA850; HEK293 lucGAA850 FXN promoter luciferase reporter, 24 h; percent of 10 µM SAHA response; activation, % at 6 µM; 360,000 tested, 0.56% active;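 active = activation above the average of all compounds screened plus 3 SD, cutoff fixed separately per campaign, cut at about 7.5% in these data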;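 also: 0% = DMSO wells and 100% = 10 µM SAHA wells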
SMARCA2 act: SMARCA2 (BRM) function activators, primary screen, cell-based, luminescence, high throughput; activation, % at 9.1 µM; MG213 cells, MMTV-luciferase reporter, dexamethasone, overnight; AID 652017, 2013; 370,000 tested, 1% active; in the data active = activation above about 7.8%;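 also: 0% = vehicle wells and 100% = reference activator wells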
GalR3 antagonist: GalR3 antagonists in HEK293 cells, primary screen, cell-based, fluorescence readout; inhibition, % at 3 µM; Galanin receptor type 3 (Homo sapiens), O60755; AID 651719, 2012; 360,000 tested, 0.44% active; HEK293 GalR3-CNG cAMP membrane potential fluorescence; galR3 body fused to GalR1 C-terminus;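 active = inhibition above the screen-wide average plus 3 SD, cut at about 13% in these data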;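 also: forskolin and galanin both at EC90 stimulate the cells; cAMP rise reported by CNG channel membrane potential dye signal; 0% = forskolin plus galanin with DMSO and 100% = forskolin alone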
Target sequence (O60755 1-299 limits assumed): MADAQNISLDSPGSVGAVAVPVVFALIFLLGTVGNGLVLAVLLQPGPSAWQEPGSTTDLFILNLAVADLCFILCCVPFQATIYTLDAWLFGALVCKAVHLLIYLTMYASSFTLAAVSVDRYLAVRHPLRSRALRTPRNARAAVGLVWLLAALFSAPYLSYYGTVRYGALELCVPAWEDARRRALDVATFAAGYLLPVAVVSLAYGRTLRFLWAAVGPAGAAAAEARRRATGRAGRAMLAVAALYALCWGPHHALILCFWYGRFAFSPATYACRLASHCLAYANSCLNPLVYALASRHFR
HIF activator: HIF pathway transcriptional activators, primary screen, cell-based, U2OS HRE-luciferase, luminescence; U2OS HRE-luciferase reporter; normalized: DMSO 0%, desferrioxamine 100%; activation, % at 7.5 µM (by protocol); 300,000 tested, 0.32% active;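 active = mean activation of at least 10% of the iron chelator positive control signal, with at least half of replicates also reaching 10%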
GalR3 conf: GalR3 antagonist hit confirmation, cell-based, fluorescence, triplicate; HEK293 GalR3 CNG cAMP biosensor, membrane potential fluorescence; galR3 fused to GalR1 carboxy tail; challenged with forskolin and galanin at EC90; 1,600 tested, 59% active; shares compounds with GalR3 antagonist; inhibition, % at 3 µM;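 active = inhibition above the primary screen's cutoff, the mean inhibition of all screened compounds plus 3 SD, cut at about 13% in these data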;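 also: 0% = forskolin plus galanin and 100% = forskolin alone with DMSO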
CNG parental: nonspecific cAMP agonists in parental HEK-CNG cells, counter-screen for GalR3 antagonist project, cell-based, fluorescence, high throughput; shares compounds with GalR3 antagonist; HEK293-CNG parental cells, cAMP membrane potential fluorescence; normalised: DMSO wells 0%, forskolin wells 100%; activation, % at 3 µM; 1,600 tested, 10% active; AID 652268, 2013; in the data active = activation above about 1.3%
* hit, by the source's call; . = no result shown.

SMILES	Hsp70 act	GAA850 FXN act	SMARCA2 act	GalR3 antagonist	HIF activator	GalR3 conf	CNG parental
COc1ccccc1CNC(=O)c1cnn2c(C(F)F)cc(C)nc12	0	4	0	23*	-18	35*	0
O=C(NCc1ccccc1)[C@@H]1CCCN1C(=O)[C@H]1CCCN1C(=O)c1ccc(F)c(C(F)(F)F)c1	.	.	4	-5	.	.	.
COC(=O)CSc1nnc(-c2n[nH]c3c2CCC3)n1N	.	.	-4	.	.	.	.
COc1ccc(C(=O)Oc2c(CN3CCOCC3)cc(Cl)c3cccnc23)cc1	-1	0	-1	-4	-6	.	.
O=C(NCCCl)NNc1c(Cl)cc(Cl)cc1Cl	0	2	-2	26*	0	13*	0
C/C(=N/NC(=O)c1ccc(C(C)(C)C)cc1)c1ccccn1	.	0	-3	-8	1	.	.
O=C(O)CNc1ncccc1[N+](=O)[O-]	0	2	-3	17*	0	-1	0
Cc1[nH]c2ccccc2c1C(=O)C(=O)N1CCCc2ccccc21	0	2	1	-6	0	.	.
Cc1nc2ccccc2cc1OCc1ccc(Cl)cc1	0	-1	-5	94*	3	94*	1
Cc1c[nH]c2cccc(-c3ccc4c(c3)OCO4)c12	.	.	-3	.	.	.	.
OCCCN1CCC2(CCC(c3ccccc3)CC2)C1 (stereo not given)	.	.	-2	.	.	.	.
COc1ccccc1NCC(=O)N/N=C/c1c(O)ccc2ccccc12	.	-2	-3	-1	3	.	.
O=C(NCCc1ccc(Cl)cc1)c1ccc2nc(N3CCOCC3)sc2c1	.	0	-2	16*	0	19*	0
N#Cc1cccnc1N1CCN(C(=O)c2cccc3c2C(=O)c2ccc(-c4ccc(Cl)c(C(F)(F)F)c4)cc2S3(=O)=O)CC1	.	0	.	.	.	.	.
Cc1cc(C)n(-c2ccc(C(=O)Nc3ccc(S(=O)(=O)NCc4ccco4)cc3)cc2)n1	0	-4	-4	71*	0	61*	-1
CCNC(=O)N(C)C[C@H]1N[C@@](C)(C(=O)OC)[C@H]2C(=O)N(Cc3ccccc3)C(=O)[C@@H]12	.	-1	-3	-2	.	.	.
COc1ccc(CNc2nc(S(=O)(=O)c3ccccc3)c(Cl)s2)cc1OC	0	-1	-3	85*	0	-5	0
COc1ccc(C(=O)OCCN2CCN(C3CN(Cc4cn(Cc5cccc(C)c5)nn4)S(=O)(=O)C3)CC2)cc1OC (stereo not given)	.	.	-2	.	.	.	.
CCc1ccc(OCC(=O)Nc2ccncc2)cc1	.	2	-2	-4	0	.	.
CN(C)CCCNS(=O)(=O)c1ccc(N2CCN(Cc3ccc4c(c3)OCO4)CC2)c([N+](=O)[O-])c1	.	1	-4	57*	-1	95*	0
Cc1nnsc1C(=O)NC1CCCc2c1cnn2-c1ccc(C(C)(C)C)cc1 (stereo not given)	.	-6	-5	108*	2	111*	0
CCOc1cc(C2C3=C(CC(C)(C)CC3=O)Nc3n[nH]c(C)c32)ccc1O (stereo not given)	0	2	-1	31*	0	40*	0
CCc1ccc(CNCc2ccc(OCC(O)CN(C)Cc3ccccc3)cc2)nc1 (stereo not given)	0	1	-4	56*	0	14*	15*
COC(=O)[C@]12C[C@H](CC(=O)NCCC(C)C)C(=O)N(Cc3ccc4c(c3)OCO4)C1=C[C@H](C(C)(C)C)O[C@@H]2C	.	.	-2	-7	.	.	.
COc1ccccc1CCNC(=O)C(=O)NCC1OCCN1S(=O)(=O)c1ccc2c(c1)OCCO2 (stereo not given)	.	1	-2	14*	-1	7	0
SMILES	Hsp70 act	GAA850 FXN act	SMARCA2 act	GalR3 antagonist	HIF activator	GalR3 conf	CNG parental
O=C(NCC(=O)N1CCN(c2ccccc2)CC1)c1ccc(Cl)cc1	.	2	-2	14*	0	1	0
COc1cc(COCC(O)CN2CCN(CCN3C(=O)c4cccc5cccc(c45)C3=O)CC2)cc(OC)c1OC (stereo not given)	0	-3	1	-7	0	.	.
CCN1/C(=C/c2ccc3cc(C)ccc3[n+]2CC)Sc2cc(C)c(C)cc21	0	-9	-8	51*	.	58*	9.7*
Cc1nc(-c2ccccc2)sc1-c1ccnn1C	0	5	5	-6	2	.	.
Cc1ccc(C)c(NC(=O)NCc2ccccn2)c1	.	2	-2	2	0	.	.
COc1ccc(S(=O)(=O)N/N=C\c2ccc3c(c2)OCO3)c(OC)c1	.	-2	-2	100*	0	73*	0
COc1ccc(C2c3cc(OC)c(OC)cc3CC3C(=O)OCC32)cc1OC (stereo not given)	.	1	0	62*	.	65*	0
N#CCC(=O)Nc1ccc(C(=O)OCC(=O)c2ccc3c(c2)NC(=O)CO3)cc1	.	1	-2	13*	.	8	0
CS(=O)(=O)c1ccc(Sc2nc3ccccc3s2)c([N+](=O)[O-])c1	1	-17	.	.	0	.	.
C[C@H](c1ccccc1)N1C[C@@H](COCc2ccccc2)Oc2cccc(Oc3ccc(F)cc3)c2S1(=O)=O	.	.	-2	3	.	.	.
COc1ccc(C=O)c2[nH]c3c(Cl)ncnc3c12	.	4	-2	14*	-1	29*	0
CN(C)C(CNC(=O)c1ccc(Cl)c(S(=O)(=O)N2CCCCCC2)c1)c1ccccc1 (stereo not given)	.	-4	-7	71*	.	88*	1.3*
COC(=O)c1cc(-c2cccc(OC(F)(F)F)c2)c(=O)n2c1CCC2	.	.	1	.	.	.	.
CC(=O)c1cccc(NC(=O)NC2CCCCCCC2)c1	.	0	1	-3	2	.	.
Cc1cccc(CSc2cn(CC(=O)N3CCOCC3)c3ccccc23)c1	0	3	2	-1	3	.	.
Cn1c(=O)c2c(nc(NCC3CCCO3)n2Cc2ccccc2)n(C)c1=O (stereo not given)	0	-1	0	.	0	5	0
CCC/C(=N\NC(=O)C1CC1)c1ccc(Br)cc1	.	1	-2	-6	-1	.	.
CCN(CC)C(=O)CC[C@H]1CC[C@]2(CCCN(Cc3ccncc3)C2)O1	.	.	0	.	.	.	.
N#Cc1cc(-c2ccccc2)oc1NC(=O)c1ccco1	0	2	-1	29*	1	16*	0
COC(=O)N1C[C@H](OC)[C@H]2C[C@@H]1c1ccccc1O2	.	.	0	-8	.	.	.

Screening data (PubChem)
